Active and inactive are the calls of the source.

Data on 5 compounds can be found in PubChem BioAssay.

One assay has as its target Albumin (Bos taurus) (UniProt P02769). Put plainly: compounds binding labelled BSA control protein – biochemical, small-molecule microarray, Alexa647 label, 635/667 nm fluorescence, artefact control for SMM control protein annotation, profiling panel (AID 1118).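 Note: score merges 667 nm emission intensity and signal-to-noise per printed compound spot.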 Conditions: BSA-A647 binding, fluorescence 635 nm, higher = more signal.
Assay [1] in a line: probe aXIP binding to arrayed compounds – biochemical, NeuroSMM set, 635/667 nm fluorescence, primary screen (AID 1119).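 Note: probe is the protein aXip251-270 applied at 1 µg/mL to compound-printed slides; binding of probe to printed compounds measured as 667 nm fluorescence plus signal to noise.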 Particulars: small-molecule microarray, higher = more signal, called active from +8 up or from −8 down.
A short description of assay [2]: probe aNOTCH3 binding on compound microarray – biochemical, small-molecule microarray, 635/667 nm fluorescence, primary screen (AID 1120).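 Note: probe is a biotin-tagged antibody raised against NOTCH3 rather than NOTCH3 protein; score merges spot fluorescence near 667 nm with spot signal to noise.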 Conditions: higher = more signal.
A short description of assay [3]: probe aNOTCH2 binding on compound microarray – biochemical, small-molecule microarray, 635/667 nm fluorescence, primary screen (AID 1121).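 Note: score merges feature fluorescence read at 667 nm with its signal to noise.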 Conditions: higher = more signal.
The target in assay [4] is Carbonic anhydrase 2 (Homo sapiens) (UniProt P00918). Put plainly: compounds binding carbonic anhydrase 2 – biochemical, small-molecule microarray, Alexa647-labelled CAII, profiling panel (AID 1122). Conditions: CAII-A647 binding fluorescence, higher = more signal.
Assay [5] in a line: COS7 lysate on small-molecule microarray, probe aHis, 635 nm (AID 1123).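 Note: z-score combines 667nm fluorescence intensity with signal-to-noise per printed compound spot.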 Conditions: COS7 cell lysate, fluorescence, higher = more signal.
Assay [6] can be described thus: probe aLAP1 signal on lysate-treated microarray – cell lysate, small-molecule microarray, COS7 lysate, primary screen (AID 1124).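 Note: lysate comes from COS7 cells expressing LAP1 and is applied at 0.3 µg/mL; score merges spot fluorescence near 667 nm with signal-to-noise over triplicate slides.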 Conditions: probe aLAP1, fluorescence, higher = more signal.
A further assay has as its system Sam68 (KHDRBS1). Put plainly: compounds binding KHDRBS1 protein – biochemical, small-molecule microarray, 635 nm fluorescence, primary screen (AID 1125).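 Note: score merges 667 nm channel intensity with signal to noise over triplicate slides.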 Conditions: higher = more signal.
Assay [7] has as its system Chordin-like protein 2 (CHRDL2). Put plainly: compounds binding chordin-like 2 – biochemical, small-molecule microarray, 635 nm fluorescence, primary screen (AID 1126).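 Note: printed compound slides probed with Chrdl2 protein at 4 µg/mL for 1 h at 4 C; score merges 667 nm emission intensity with signal to noise over three replicate slides.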 Particulars: fluorescence 635 nm, higher = more signal.
The target in assay [8] is Concanavalin-A (Canavalia ensiformis) (UniProt P02866). Put plainly: compounds binding concanavalin A lectin – biochemical, small-molecule microarray, Alexa647 label, 635 nm, artefact control for SMM control protein annotation, primary screen (AID 1127).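 Note: z combines 667 nm emission intensity with signal-to-noise across three replicate slides.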 Conditions: ConA-A647 binding fluorescence, higher = more signal.
Sequence of Concanavalin-A (Canavalia ensiformis) (P02866 whole entry, looked up): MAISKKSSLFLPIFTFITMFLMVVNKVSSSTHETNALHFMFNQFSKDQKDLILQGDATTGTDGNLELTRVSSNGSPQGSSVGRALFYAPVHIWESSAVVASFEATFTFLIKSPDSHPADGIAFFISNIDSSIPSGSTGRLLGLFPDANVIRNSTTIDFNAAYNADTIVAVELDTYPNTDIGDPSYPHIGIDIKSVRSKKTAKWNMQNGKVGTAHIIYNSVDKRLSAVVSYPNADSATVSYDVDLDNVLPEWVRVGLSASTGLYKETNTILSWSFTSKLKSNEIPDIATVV
A short description of assay [9]: compounds binding Alexa647 anti-His antibody – biochemical, small-molecule microarray, 635 nm fluorescence, artefact control for SMM control protein annotation, primary screen (AID 1128).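 Note: score merges feature fluorescence with signal-to-noise for each printed compound spot.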 Particulars: higher = more signal.
For assay [10], the system named is Human papillomavirus type 1a E7 protein (residues 1-88). Put plainly: HPV1a E7 small-molecule binders, primary screen, biochemical, small-molecule microarray, residues 1-88, 635 nm (AID 1129). Conditions: small-molecule microarray binding, fluorescence 635 nm; higher = more signal.
Assay [11] addresses Focal adhesion kinase 1 (Homo sapiens) (UniProt Q05397). Put plainly: PTK2 protein binding on printed compound slides – biochemical, small-molecule microarray, 635/667 nm fluorescence, BSA, DTT, primary screen (AID 1130).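 Note: composite of spot emission at 667 nm and signal to noise over triplicate slides.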 Particulars: 635 nm fluorescence, higher = more signal.
Assay [12] has as its system Fibrinogen (Alexa647-labelled). Put plainly: Alexa647-fibrinogen binding to printed small molecules – biochemical, small-molecule microarray, 635/667 nm fluorescence, artefact control for SMM control-protein annotation, profiling panel (AID 1131).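 Note: z-score merges 667 nm fluorescence with per-spot signal-to-noise over triplicate slides.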 Conditions: fibrinogen-A647 binding fluorescence, higher = more signal.
Assay [13] deals with Follistatin (Homo sapiens) (UniProt P19883). The experiment in a line: FST protein binding to printed compounds – biochemical, small-molecule microarray, 635/667 nm fluorescence, primary screen (AID 1132). Conditions: 635 nm fluorescence, higher = more signal.
Sequence of Follistatin (Homo sapiens) (P19883 whole entry, looked up): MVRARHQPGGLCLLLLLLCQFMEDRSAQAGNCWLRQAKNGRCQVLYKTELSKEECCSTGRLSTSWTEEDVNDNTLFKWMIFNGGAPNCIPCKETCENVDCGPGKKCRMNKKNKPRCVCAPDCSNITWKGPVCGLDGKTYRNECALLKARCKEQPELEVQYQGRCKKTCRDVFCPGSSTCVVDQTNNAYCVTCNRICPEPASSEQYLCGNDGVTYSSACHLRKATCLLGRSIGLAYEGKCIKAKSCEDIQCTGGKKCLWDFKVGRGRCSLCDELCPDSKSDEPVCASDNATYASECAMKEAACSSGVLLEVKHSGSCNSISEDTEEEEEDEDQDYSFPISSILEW
Assay [14] concerns the target Fibroblast growth factor 2 (Homo sapiens) (UniProt P09038). Put plainly: basic fibroblast growth factor binding to printed compounds – biochemical, small-molecule microarray, 635/667 nm fluorescence, primary screen (AID 1133). Conditions: FGF2, fluorescence 635/667, higher = more signal.
Assay [15] can be described thus: JC-1 mitochondrial potential readout, lung cancer cells – cell-based, A549, JC-1 fluorescence, basal, 24 h, 100 nL, profiling panel (AID 1138).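 Note: A549 lung adenocarcinoma cells under basal conditions with no added stimulus; test concentration not given here.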 Particulars: higher = more signal.
The test system of another assay is Lefty1. Put plainly: Lefty1 protein binding to printed compounds – biochemical, small-molecule microarray, 635/667 nm fluorescence, primary screen (AID 1139). Particulars: fluorescence 635/667, higher = more signal.
The subject of assay [16] is wheat germ agglutinin (Triticum aestivum), Alexa647-labelled. The experiment in a line: Alexa647-WGA lectin binding to printed small molecules – biochemical, small-molecule microarray, 635/667 nm fluorescence, artefact control for SMM control-protein annotation, profiling panel (AID 1140).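 Note: score merges 667 nm feature emission with signal to noise over triplicate slides.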 Particulars: WGA-A647 binding, 635 nm fluorescence, higher = more signal.
The target of assay [17] is Luciferin 4-monooxygenase (Photinus pyralis) (UniProt P08659). Put plainly: inhibition of purified Photinus pyralis luciferase – biochemical, luminescence, purified enzyme, 2006 set, primary screen (AID 1141).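 Note: cell-free assay with purified firefly luciferase at 100 ng per well in PBS; test concentration not given here.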 Particulars: purified firefly luciferase, SteadyGlo luminescence, 30 min; higher = more signal, called active from +8 up or from −8 down.
Sequence of Luciferin 4-monooxygenase (Photinus pyralis) (P08659 whole entry, looked up): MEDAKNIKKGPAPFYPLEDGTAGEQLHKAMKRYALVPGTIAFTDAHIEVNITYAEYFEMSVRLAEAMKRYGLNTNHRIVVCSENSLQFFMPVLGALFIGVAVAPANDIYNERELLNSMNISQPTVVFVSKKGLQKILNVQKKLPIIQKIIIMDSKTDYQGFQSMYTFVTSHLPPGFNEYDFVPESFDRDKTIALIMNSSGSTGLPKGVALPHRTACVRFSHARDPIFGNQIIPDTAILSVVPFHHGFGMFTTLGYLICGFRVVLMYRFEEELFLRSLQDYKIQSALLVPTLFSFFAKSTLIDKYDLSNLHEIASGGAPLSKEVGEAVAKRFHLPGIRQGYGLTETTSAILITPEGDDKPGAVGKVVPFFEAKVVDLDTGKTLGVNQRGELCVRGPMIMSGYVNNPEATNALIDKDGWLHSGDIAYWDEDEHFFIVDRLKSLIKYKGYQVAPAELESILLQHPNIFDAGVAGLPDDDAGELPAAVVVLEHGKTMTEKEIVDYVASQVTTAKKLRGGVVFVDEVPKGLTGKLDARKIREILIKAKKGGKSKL

Sequence of Focal adhesion kinase 1 (Homo sapiens) (Q05397 whole entry, looked up): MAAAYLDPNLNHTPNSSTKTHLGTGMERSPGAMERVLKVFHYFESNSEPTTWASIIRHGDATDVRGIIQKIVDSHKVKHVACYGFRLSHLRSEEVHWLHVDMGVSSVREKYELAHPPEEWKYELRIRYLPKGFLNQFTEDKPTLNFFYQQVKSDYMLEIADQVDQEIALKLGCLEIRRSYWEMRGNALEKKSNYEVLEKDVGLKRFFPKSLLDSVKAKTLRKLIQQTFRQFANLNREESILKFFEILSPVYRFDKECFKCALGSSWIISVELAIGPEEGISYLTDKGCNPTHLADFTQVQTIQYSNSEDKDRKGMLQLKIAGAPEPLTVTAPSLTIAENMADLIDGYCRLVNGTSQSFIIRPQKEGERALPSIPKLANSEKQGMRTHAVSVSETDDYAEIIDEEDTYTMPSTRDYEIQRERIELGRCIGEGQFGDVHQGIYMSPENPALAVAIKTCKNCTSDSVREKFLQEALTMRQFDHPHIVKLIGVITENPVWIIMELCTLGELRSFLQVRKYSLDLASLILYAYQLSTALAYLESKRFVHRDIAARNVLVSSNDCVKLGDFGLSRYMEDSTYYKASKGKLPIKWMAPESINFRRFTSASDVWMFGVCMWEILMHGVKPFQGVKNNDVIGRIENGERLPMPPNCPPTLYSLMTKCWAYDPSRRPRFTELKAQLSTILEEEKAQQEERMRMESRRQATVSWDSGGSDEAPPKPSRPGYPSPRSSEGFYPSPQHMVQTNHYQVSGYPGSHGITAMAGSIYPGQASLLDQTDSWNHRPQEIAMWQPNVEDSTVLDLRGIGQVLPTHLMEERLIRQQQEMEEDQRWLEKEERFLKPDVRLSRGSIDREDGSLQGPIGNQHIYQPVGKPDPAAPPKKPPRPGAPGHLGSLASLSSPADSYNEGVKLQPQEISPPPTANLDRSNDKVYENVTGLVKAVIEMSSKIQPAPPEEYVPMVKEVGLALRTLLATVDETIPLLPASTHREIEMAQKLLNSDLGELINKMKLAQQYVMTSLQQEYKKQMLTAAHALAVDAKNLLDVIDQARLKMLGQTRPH
Sequence of Fibroblast growth factor 2 (Homo sapiens) (P09038 whole entry, looked up): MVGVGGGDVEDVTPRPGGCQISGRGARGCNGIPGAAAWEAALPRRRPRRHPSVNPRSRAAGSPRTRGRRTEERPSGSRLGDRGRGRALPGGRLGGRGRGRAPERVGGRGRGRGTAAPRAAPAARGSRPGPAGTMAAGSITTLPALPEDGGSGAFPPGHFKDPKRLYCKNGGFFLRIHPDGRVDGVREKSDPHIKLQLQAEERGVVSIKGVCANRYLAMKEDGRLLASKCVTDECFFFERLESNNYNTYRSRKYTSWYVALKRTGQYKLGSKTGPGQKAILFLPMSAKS
Sequence of Albumin (Bos taurus) (P02769 whole entry, looked up): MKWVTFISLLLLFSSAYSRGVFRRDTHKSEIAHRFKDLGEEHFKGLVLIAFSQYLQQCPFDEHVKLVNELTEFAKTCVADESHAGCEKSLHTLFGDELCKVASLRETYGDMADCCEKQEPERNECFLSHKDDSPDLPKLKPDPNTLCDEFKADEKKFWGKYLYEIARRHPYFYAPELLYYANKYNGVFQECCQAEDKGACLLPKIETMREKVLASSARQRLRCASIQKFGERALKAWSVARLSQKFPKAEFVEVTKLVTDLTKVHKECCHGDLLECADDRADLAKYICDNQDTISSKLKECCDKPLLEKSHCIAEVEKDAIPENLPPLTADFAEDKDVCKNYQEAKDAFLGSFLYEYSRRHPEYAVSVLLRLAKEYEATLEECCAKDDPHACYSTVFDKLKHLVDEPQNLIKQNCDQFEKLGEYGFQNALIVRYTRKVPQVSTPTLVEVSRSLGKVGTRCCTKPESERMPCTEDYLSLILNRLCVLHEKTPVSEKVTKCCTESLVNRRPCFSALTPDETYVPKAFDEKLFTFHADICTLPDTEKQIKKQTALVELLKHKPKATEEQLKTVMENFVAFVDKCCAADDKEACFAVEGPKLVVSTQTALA

For the compound `CCOC(=O)C[C@H]1[C@H](OC(=O)c2cc3ccccc3oc2=O)[C@@H](NC(=O)c2ccccc2)c2cc(OCCCO)ccc2N1C(=O)Cc1ccc(OC)cc1`, the composite z-score was -0.0029 with Albumin (Bos taurus); 0.0488 in [2]; -0.0578 in [3]; 0.467 in assay [4]; 0.257 in assay [5]; 0.324 in [6]. Besides, the composite z-score with Sam68 (KHDRBS1) is 0.382; in [7] it was 0.357; in [8], 0.773; in assay [9], -0.657; in assay [10], 0.345; in [11], 0.5. The composite z-score in assay [12] amounted to 0.465; in [13], 0.856; in assay [14], 0.948; with Lefty1 it was 0.584; in assay [16], 0.247. Besides, the composite Z-score in [1] was -0.0478 (inactive). Also, the z-score in assay [15] was -0.42; in assay [17], -0.243 (inactive).
For `COc1ccc(/C=C/C(=O)c2cccc(OCC(=O)OC(C)(C)C)c2)cc1`, the composite z-score was 0.396 with Albumin (Bos taurus); -0.176 in [2]; -0.133 in [3]; -0.0082 in assay [4]; 0.872 in [5]; 0.651 in assay [6]. The composite z-score is 1.02 with Sam68 (KHDRBS1); -0.55 in assay [7]; 0.4 in assay [8]; 0.0179 in assay [9]; 0.67 in assay [10]; 0.168 in [11]. The composite z-score in [12] was 0.158; in assay [13], -0.708; in [14], -0.453; in the assay on Lefty1, -0.51; in assay [16], 0.248. Besides, the composite Z-score in [1] is -0.0202 (inactive). Also, the figures for the z-score in [15] and in [17] were 1.57 and -2.64 (inactive), respectively.
Consider `C=CCN1C(=O)[C@@]2(O[C@@H](CCn3cc(CCO)nn3)[C@H]([Si](C)(C)c3ccc(OC)cc3)[C@H]2C)c2cc(NC(=O)c3ccc(OC)cc3)ccc21`, for which the composite z-score was -0.0754 in the assay with Albumin (Bos taurus); 0.0676 in assay [2]; 0.443 in assay [3]; 0.156 in assay [4]; 1.36 in assay [5]; 0.493 in [6]. Moreover, the composite z-score in the assay with Sam68 (KHDRBS1) was 1.15; in assay [7], 0.808; in [8], 1.08; in assay [9] it was 0.309; in assay [10], 0.812; in assay [11] it was 0.129. In addition, the composite z-score in assay [12] came out at 0.323; in assay [13], 1.14; in assay [14], 0.645; in the assay with Lefty1 it was 1.02; in assay [16], 0.922. Also, in assay [1], the composite Z-score is -0.444 (inactive). In addition, the z-score in assay [15] is 2.77; in assay [17], -1.51 (inactive).
With `C=C(COC)C(=O)CC[C@H](OC(=O)c1cccnc1)c1cccc(OCCO)c1`, the composite z-score is -0.197 in the assay with Albumin (Bos taurus); 0.53 in [2]; 0.156 in [3]; 0.608 in assay [4]; 0.613 in assay [5]; 0.123 in assay [6]. The composite z-score in the assay with Sam68 (KHDRBS1) is 0.579; in assay [7] it was 0.601; in assay [8], -0.0509; in assay [9], -0.107; in assay [10] it was 0.0325; in assay [11], 0.481. Moreover, the composite z-score is -0.09 in [12]; 0.896 in assay [13]; 1.57 in assay [14]; 1.05 in the assay with Lefty1; -0.363 in assay [16]. In addition, the composite Z-score in [1] was -0.19 (inactive). Moreover, the z-score in assay [15] was 1.39; in [17], -2.13 (inactive).
Turning to `[N-]=[N+]=NCc1ccccc1C[C@@]1(C(=O)NCc2ccccc2)N=C(c2ccc(OCCCO)cc2)O[C@@H]1c1ccccc1`, the composite z-score with Albumin (Bos taurus) is 0.825; in assay [2], 0.0562; in assay [3] it was -0.0389; in assay [4], 0.28; in assay [5], 0.86; in [6], -0.401. The composite z-score in the assay with Sam68 (KHDRBS1) was 0.474; in assay [7] it was -1.01; in [8] it was 0.266; in [9], 1.87; in assay [10] it was 1.13; in [11], 0.621. The composite z-score in assay [12] is 0.483; in [13], 0.327; in assay [14], -0.165; in the assay on Lefty1, -0.698; in [16], 1. Moreover, the composite Z-score in assay [1] was 0.109 (inactive). Further, the z-score in assay [15] is 1.79; in [17], -1.15 (inactive).
